Molecules are shown by their SMILES. The panel holds about 83,000 compounds, 20% with a hit somewhere; the sample as a whole holds those more often.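 Compound tested at a single concentration for 48 hours in 96-well plates; a percent growth value below 10 was scored as active.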 A number with no mark means an inactive call. Active and inactive are the calls of the source.

What all share (assay): NCI-60 one-dose screen, 48 h (100 = growth as untreated, 0 = no growth, -100 = all killed)
Conditions in all cases: 10 µM unless noted

For experiment [1], the system named is NCI-H23 lung.
For experiment [2], the system named is NCI-H226 lung.
Experiment [3] relates to NCI-H322M lung.
Experiment [4] deals with HOP-62 NSCLC.
The subject of experiment [5] is NCI-H460 lung.
The subject of experiment [6] is HOP-92 NSCLC.
Experiment [7] has as its system NCI-H522 lung.
The subject of experiment [8] is A549/ATCC NSCLC.
The test system of experiment [9] is 786-0 renal.
For experiment [10], the system named is COLO 205 colon.
Experiment [11] has as its system DU-145 prostate.
Experiment [12] concerns K-562 leukemia.
Experiment [13] relates to MDA-MB-231 breast.
Experiment [14] has as its system RXF 393 renal.
In experiment [15] the test system is SF-268 CNS.
Experiment [16] concerns SF-295 CNS.
In experiment [17] the test system is SF-539 CNS.
In experiment [18] the test system is M14 melanoma.
Experiment [19] has as its system MALME-3M melanoma.

As for `CCN(CC)Cc1cc(Nc2cc(C(F)(F)F)c(C#N)c3nc4ccccc4n23)ccc1O`, the growth was 17.2% in [1]; 16.5% in experiment [2]; 16.3% in experiment [3]; 14% in experiment [4]; 6.25% (active) in experiment [5]; -30.2% (active) in experiment [6]. For the same compound, the growth in [7] was -55.3% (active); in experiment [8] it was 6.97% (active); in [9] it was 11.9%; in [10] it was -31.4% (active); in experiment [11], 25.1%; in experiment [12] it was 11.3%. The growth is -8.6% (active) in experiment [13]; 0.263% (active) in experiment [14]; 26.7% in [15]; 5.79% (active) in experiment [16]; 5.91% (active) in experiment [17]; 24.3% in [18].
On to `COc1cnc2c(c1)C(=O)c1c-2n(CCCNC2=NCCS2)c(=O)c2cc(Cl)ccc12`, for which the growth in [1] was -52.4% (active); in experiment [2], 46.9%; in experiment [3] it was -43.9% (active); in experiment [4], -78.9% (active); in experiment [5], -80.3% (active); in experiment [6], 77.6%. Besides, the growth in experiment [7] was -64.7% (active); in [8] it was -89.6% (active); in experiment [9], -96.7% (active); in experiment [10] it was -74.3% (active); in [11], -76.7% (active); in experiment [12], -58.3% (active). In addition, the growth in [13] is -70.7% (active); in [14], 39%; in [15], -49.4% (active); in [16], -93.5% (active); in [17], -84.4% (active); in [18] it was -70.3% (active).
Turning to `O=C(Cc1ccccc1)Nc1nnc(NC2CCN(c3nnc(NC(=O)Cc4ccccc4)s3)CC2)s1`, the growth was 96.1% in experiment [1]; 98.7% in experiment [2]; 35.3% in experiment [3]; 75.9% in [4]; 93.3% in experiment [5]; 94.5% in experiment [6]. The growth in [7] is 72.5%; in [8] it was 34.4%; in [9] it was 89%; in experiment [10], 90.1%; in experiment [11] it was 91.7%; in experiment [12], 87.9%. Besides, the growth in experiment [19] is 82.8%; in experiment [13] it was 77.5%; in experiment [15], 91.1%; in experiment [16], 56.8%; in experiment [17] it was 93.5%; in experiment [18] it was 85.2%.
Take `N#Cc1c(-c2ccc(C(F)(F)F)cc2)cc(NCC2CCS(=O)(=O)CC2)n2c1nc1ccccc12`: the growth in [1] is 88.8%; in [2], 93.7%; in experiment [3] it was 100%; in [4] it was 86.4%; in [5] it was 96.8%; in [6] it was 80.9%. Further, the growth in experiment [7] was 64.5%; in experiment [8], 77%; in [9], 84.6%; in [10], 96.6%; in [11], 106%; in [12] it was 90%. Also, the growth in experiment [13] was 56.2%; in experiment [14], 72.6%; in experiment [15], 82.4%; in experiment [16], 88.2%; in experiment [17], 82%; in experiment [18], 99.2%.
As to `C[N+](C)(CCOC(c1ccccc1)c1ccccc1)CC(=O)OCc1ccccc1`, the growth in [1] was 101%; in [2], 91.8%; in [3] it was 90.6%; in [4], 97.8%; in experiment [5], 110%; in experiment [6], 106%. For the same compound, the growth is 93.8% in experiment [7]; 102% in [8]; 105% in experiment [9]; 103% in experiment [10]; 105% in [11]; 126% in experiment [12]. Further, the growth in [19] is 99.7%; in experiment [13] it was 113%; in experiment [15], 106%; in experiment [16], 103%; in [17], 105%; in experiment [18], 91.3%.
Regarding `COc1cnc2c(c1)C(=O)c1c-2n(CCCN2CCC(N)CC2)c(=O)c2cc([N+](=O)[O-])ccc12`, the growth in experiment [1] was 38.4%; in [2] it was 35.7%; in [3], 52.8%; in experiment [4], 30.6%; in experiment [5], 11.2%; in [6], 67.1%. The growth in experiment [7] was 42.2%; in [8], 23%; in experiment [9], 36.2%; in experiment [10], 58.2%; in [11], 13.2%; in [12] it was 49.2%. Further, the growth is 57.9% in [13]; 64.4% in experiment [14]; 50% in experiment [15]; 24.2% in experiment [16]; 70.3% in experiment [17]; 52.9% in [18].
In the case of `C=C1C(=O)O[C@H]2[C@H]1CC/C(C=Nc1c(N)cc(C(F)(F)F)cc1C(F)(F)F)=C\CC[C@@]1(C)O[C@@H]21`, the growth in [1] was -29% (active); in experiment [2] it was -53.1% (active); in experiment [3], 49.3%; in experiment [4], 21.3%; in [5], -17.9% (active); in experiment [6], -39.9% (active). Besides, the growth in experiment [7] was -55.4% (active); in [8], 11.9%; in experiment [9] it was -66.5% (active); in [10] it was -59.7% (active); in experiment [11], 5.82% (active); in experiment [12], -4.88% (active). Moreover, the growth in [13] is -49.5% (active); in [14] it was -81.6% (active); in experiment [15], 1.5% (active); in experiment [16], 49.7%; in experiment [17] it was -84.5% (active); in experiment [18], -61.2% (active).
On to `COc1ccc(-n2c(=O)c3ccccc3n(Cc3ccc(C(=O)NO)cc3)c2=O)cc1`, for which the growth in experiment [1] was -50.1% (active); in [2] it was 31.8%; in [3] it was 38.4%; in experiment [4], 25.8%; in experiment [5] it was 36.4%; in [6], 48.2%. Besides, the growth in [7] was -41.8% (active); in experiment [8], 38.6%; in experiment [9], 56.5%; in experiment [10], -50.1% (active); in [11] it was 20.2%; in [12] it was 1.76% (active). Besides, the growth was 47.4% in experiment [13]; -41.6% (active) in experiment [14]; 32.5% in experiment [15]; 4.34% (active) in [16]; -10.6% (active) in experiment [17].

For the origin of these results see PubChem BioAssay (NCI).
